# Data reported in PubChem BioAssay (NCATS).
# Records with an inconclusive call do not appear. A call without a number means that no potency is given here. Calls of active or inactive are those of the source. The call rests on the fitted dose curve; in most records, active means well fitted inhibition curve with a large enough effect; inconclusive means small, poorly fitted or top-dose-only effect; inactive means flat fitted curve, though single readings scatter.
# Test system: MCC-26
# Assay: qHTS assay to identify novel small-molecules to repurpose for Merkel cell carcinoma treatment (AID 1296009); further: nearly all actives have a fitted effect of over 60% in size
# Conditions: MCC and control cell lines, CellTiter-Glo viability, 72 h; series mostly up to 46 µM
# Description: MCC is a rare and aggressive neuroendocrine skin cancer with limited treatment options. Approximately 80% of MCCs have the Merkel cell polyomavirus (MCPyV) DNA integrated into the host genome (virus-positive: VP-MCC) and viral oncogenes drive oncogenesis. The remaining MCCs are virus-negative (VN-MCC) and are caused by UV mutagenesis. To identify novel treatments for VP-MCC and/or VN-MCC we screened three VP-MCC cell lines (WAGA, MKL-1, MKL-2), three VN-MCC cell lines (MCC-13, MCC-26, UISO), and four immortalized, non-transformed control cell lines (HaCaT, HEK293T, CRL7250, NIH-3T3) against ~2,400 compounds in the NCGC Pharmaceutical Collection (NPC) and ~1,900 compounds in the Mechanism Interrogation PlatE (MiPE). Using cell viability as a readout (CellTiter-Glo assay) we found both overlapping and distinct drugs that can be repurposed for the treatment of VP-MCC and VN-MCC.
# A high-throughput screen was conducted in 1536-well white flat bottom plates (Corning) on a Kalypsys robotic system. Cell lines WAGA, MKL-1, MKL-2, MCC-13, MCC-26, UISO, HaCaT, HEK293T, CRL7250, and NIH-3T3 were screened against 2 small molecule annotated drug libraries NPC and MIPE in dose response (8 and 11 pt. respectively) measuring cell viability after 72 hours of incubation. […] A 1,536 pintool (Kalypsys) was used to transfer 23 nL of compound in DMSO to the 1,536-well assay plates. After 72 hr incubation at 37 degree celsius, 2.5 uL of CellTiter-Glo (Promega) was dispensed into each well using a BiorapTR. Plates were incubated at room temperature for 10 min, transferred to a ViewLux (PerkinElmer) and the luminescence was recorded using an exposure time of 2 seconds. Relative luminescence units (RLUs) were normalized to in-plate controls (no cells as a positive (cytotoxicity) control, DMSO as negative control) and the normalized data was processed using NCATS in-house software.
# Potency means the concentration at half of the fitted maximal effect.
row,SMILES,Potency
1,C[C@@H]1CC2=CC(=O)CC[C@@H]2[C@H]2CC[C@@]3(C)[C@@H](CC[C@]3(C)O)[C@@H]21,inactive
2,COc1cc(OC)c(OC)cc1C=O,inactive
3,NC(=O)c1cc([N+](=O)[O-])cc([N+](=O)[O-])c1,inactive
4,CC[N+]1(CC)CCC(OC(=O)C(O)(c2ccccc2)c2ccccc2)C1 (stereo not given),inactive
5,O=C1CN=C(c2ccccc2)c2cc([N+](=O)[O-])ccc2N1,inactive
6,CN1C(=O)NC(=O)C(C)(C2=CCCCC2)C1=O (stereo not given),inactive
7,CCCCCCCCCC(=O)O[C@H]1CC[C@H]2[C@@H]3CCC4=CC(=O)CC[C@@H]4[C@H]3CC[C@]12C,inactive
8,NC(=O)CS(=O)C(c1ccccc1)c1ccccc1 (stereo not given),inactive
9,C[C@]12CC[C@@H]3c4ccc(OC(=O)N(CCCl)CCCl)cc4CC[C@H]3[C@@H]1CC[C@@H]2OP(=O)(O)O,inactive
10,CCN(CCO)CCn1c(Cc2ccccc2)nc2c1c(=O)n(C)c(=O)n2C,inactive
11,C[C@]12CCC(=O)C=C1CC[C@@H]1[C@@H]2CC[C@]2(C)C(=O)CC[C@@H]12,inactive
12,CN(C)CCc1c[nH]c2cccc(OP(=O)(O)O)c12,inactive
13,CCC1(c2ccc(N)cc2)CCC(=O)NC1=O (stereo not given),inactive
14,COC(=O)[C@@H](N)CCCN/C(N)=N/[N+](=O)[O-],inactive
15,CC(C)N(CCC(C(N)=O)(c1ccccc1)c1ccccn1)C(C)C (stereo not given),inactive
16,CC(NC(C)(C)C)C(=O)c1cccc(Cl)c1 (stereo not given),inactive
17,CC(Cc1ccccc1)NCCn1cnc2c1c(=O)n(C)c(=O)n2C (stereo not given),inactive
18,O=P1(N(CCCl)CCCl)NCCCO1 (stereo not given),inactive
19,CCCCC/C=C\C/C=C\C/C=C\C/C=C\CCCC(=O)NCC(=O)O,inactive
20,CC(=O)C1CCOC1=O (stereo not given),inactive

row,SMILES,Potency
1,COc1ccc2c(c1OC)C(=O)O[C@H]2[C@@H]1c2cc3c(cc2CCN1C)OCO3,inactive
2,O=C1c2ccccc2C(=O)c2ccccc21,inactive
3,[N-]=[N+]=CC(=O)OC[C@H](N)C(=O)O,inactive
4,COc1cc(CCN)cc(OC)c1OC,inactive
5,O=C1OC(c2ccc(O)c(S(=O)(=O)O)c2)(c2ccc(O)c(S(=O)(=O)O)c2)c2c(Br)c(Br)c(Br)c(Br)c21,inactive
6,C[C@]12CCC(=O)C=C1CC[C@@H]1[C@H]3CC[C@](C)(O)[C@@]3(C)CC[C@@H]12,inactive
7,CNCC(=O)c1ccc(O)c(O)c1,inactive
8,CC(C(=O)c1ccccc1)N(C)C (stereo not given),inactive
9,CC(C)(N)Cc1ccccc1Cl,inactive
10,CC(=O)NC1CCSC1=O (stereo not given),inactive
11,CC1(C)C(C=C(Cl)Cl)C1C(=O)OC(C#N)c1cccc(Oc2ccccc2)c1 (stereo not given),inactive
12,CCCN(CCC)C(=O)Cc1c(-c2ccc(Cl)cc2)nc2ccc(Cl)cn12,inactive
13,CCOP(=S)(OCC)Oc1ccc2c(C)c(Cl)c(=O)oc2c1,inactive
14,C[C@]12CC[C@@H]3c4ccc(OC(=O)N(CCCl)CCCl)cc4CC[C@H]3[C@@H]1CC[C@@H]2O,inactive
15,COC(=O)C(Cl)C(=O)OC,inactive
16,CNC(C)(C)Cc1ccccc1,inactive
17,O=C(O)CCCc1ccc(N(CCCl)CCCl)cc1,inactive
18,CCN[C@@H](C)Cc1cccc(C(F)(F)F)c1,inactive
19,Clc1ccc(C(c2ccc(Cl)cc2)C(Cl)(Cl)Cl)cc1,inactive
20,COc1cccc2c1C(=O)c1c(O)c3c(c(O)c1C2=O)C[C@@](O)(C(=O)CO)CC3OC1CC(N2CCOC(OC)C2)C(O)C(C)O1 (stereo not given in full),47.3 nM (active)
